Results reported in PubChem BioAssay AID652115 (Broad Institute, 2013).
In all, about 330,000 compounds went through this assay and about 3,800 (1.2%) were called active. Cut-off read from the data, not from the text of the source: active = inhibition above about 15%; inconclusive = no clear call, values can overlap the other calls; inactive = below that. Many of the other results were omitted from the sample, so actives are more common in it than they were.

Each compound was assayed against NAD-dependent protein deacylase sirtuin-5, mitochondrial (Homo sapiens) (UniProt Q9NXA8) (assay: SIRT5 desuccinylase inhibitors, primary screen, biochemical, fluorescence imaging, single point, set 5 (AID 652115)). Settings: Purified SirT5, succinyl-peptide AMC, trypsin-coupled fluorescence; at 15 µM; stronger effect = higher value.
Chain of NAD-dependent protein deacylase sirtuin-5, mitochondrial (Homo sapiens) (Q9NXA8 whole entry, looked up): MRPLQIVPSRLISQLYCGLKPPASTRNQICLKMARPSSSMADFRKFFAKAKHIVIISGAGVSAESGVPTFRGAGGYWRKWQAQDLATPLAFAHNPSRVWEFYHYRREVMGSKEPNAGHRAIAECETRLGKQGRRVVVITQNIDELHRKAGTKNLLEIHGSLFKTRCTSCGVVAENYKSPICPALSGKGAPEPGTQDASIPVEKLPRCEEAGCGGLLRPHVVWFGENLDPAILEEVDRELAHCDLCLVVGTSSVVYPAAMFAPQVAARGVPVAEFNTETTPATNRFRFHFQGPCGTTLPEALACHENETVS
With `O=C(Cc1ccncc1)N[C@H]1CC[C@H](CCn2cc(-c3ccccc3F)nn2)O[C@@H]1CO` the inhibition was 25.2% (active).
For `CCC(=O)N(C)C[C@H]1Oc2cc(C#CCC(C)C)ccc2S(=O)(=O)N([C@H](C)CO)C[C@H]1C`, the inhibition was 0.389% (inactive).
For `C/C=C/c1ccc2c(c1)O[C@H](CN(C)C)[C@H](C)CN([C@H](C)CO)S2(=O)=O`, the inhibition was -0.588% (inactive).
With `C[C@@H](O)C#Cc1ccc2c(c1)O[C@@H](CN(C)Cc1cccnc1)[C@@H](C)CN([C@@H](C)CO)S2(=O)=O` the inhibition was -2.24% (inactive).
In the case of `c1ccc(CCc2ccccn2)cc1`, the inhibition is reported as 9.65% (inactive).
For `C[C@@H]1CN([C@H](C)CO)S(=O)(=O)c2ccc(-c3cccc(F)c3)cc2O[C@H]1CN(C)S(=O)(=O)c1ccc(F)cc1`, the inhibition was 16.1% (active).
For `O=C(NC1CCCCC1)N1CC2(C1)[C@@H](c1ccccc1)[C@@H](CO)N2CC1CCOCC1`, the inhibition was -5.9% (inactive).
For `Cc1cccc(OC(=O)c2sc3ncn(C)c(=O)c3c2C)c1`, the inhibition was 6.38% (inactive).
With `C[C@@H]1CN([C@H](C)CO)C(=O)CCCn2cc(nn2)CO[C@@H]1CN(C)Cc1ccccc1C(=O)O` the inhibition was -0.401% (inactive).
For `CN(CCO)c1ccc(/C=N/Nc2nncc3ccccc23)cc1`, the inhibition was 25% (active).
With `CN(C)Cc1cn(CC[C@H]2CC[C@H](NS(=O)(=O)c3ccccc3)[C@@H](CO)O2)nn1` the inhibition was -3.23% (inactive).
In the case of `C[C@H]1CCCCO[C@@H](CN(C)Cc2ccc3c(c2)OCO3)[C@@H](C)CN([C@@H](C)CO)C(=O)c2cc(NC(=O)Nc3ccc(F)cc3)ccc2O1`, the inhibition is reported as 1.57% (inactive).
For `CCOC(=O)[C@]12CCCC=C1N(CCC1=CCCCC1)C(=O)[C@H](CC(=O)N1CCSCC1)C2`, the inhibition was 0.458% (inactive).
In the case of `O=C(NCCc1ccc(F)cc1)c1ccc(S(=O)(=O)N2CCCCC2)cc1`, the inhibition is reported as -0.792% (inactive).
With `COc1ccccc1S(=O)(=O)N1CC[C@@H]2[C@H]1c1cc(-c3ccccc3)ccc1N[C@@H]2CO` the inhibition was 2.02% (inactive).
For `O=C(COC(=O)c1cccnc1Cl)NC12CC3CC(CC(C3)C1)C2`, the inhibition was 0.076% (inactive).
With `C[C@@H]1CN([C@@H](C)CO)C(=O)c2cc(/C=C/c3ccccc3)cnc2O[C@@H]1CN(C)C(=O)CN(C)C` the inhibition was -20% (inactive).
`C=CCOc1cccc(C2C(C(=O)c3ccc(C)o3)=C(O)C(=O)N2c2nnc(C)s2)c1` (stereo not given) was tested, and the inhibition was -0.578% (inactive).
For `CCCNC(=O)C[C@H]1C[C@H]2c3cc(NC(=O)COC)ccc3O[C@H]2[C@H](CO)O1`, the inhibition was -2.28% (inactive).
For `O=C(C[C@H]1C=C[C@H](NC(=O)Cc2ccccn2)[C@@H](CO)O1)NCCc1ccccc1`, the inhibition was 6.76% (inactive).
For `C[C@H]1CN([C@@H](C)CO)C(=O)c2cccc(NC(=O)Nc3ccc(C(F)(F)F)cc3)c2O[C@H]1CN(C)C(=O)NC1CCCCC1`, the inhibition was 2.24% (inactive).
With `CN(C)CCCCCN(C)Cc1cc2ccccc2o1` the inhibition was 36.8% (active).
`O=C(CCN1C(=O)C2C3C=CC(C3)C2C1=O)Oc1ccc2ccccc2c1` (stereo not given) was tested, and the inhibition was 19.8% (active).
For `C[C@H]1CN([C@@H](C)CO)C(=O)c2cc(C3=CCCCC3)cnc2O[C@@H]1CN(C)C(=O)c1ccc(F)cc1`, the inhibition was 1.19% (inactive).
In the case of `CCc1cccc(NC(=O)O[C@H]2[C@H](OC(=O)Nc3ccccc3-c3ccccc3)[C@H](OC(=O)Nc3ccccc3-c3ccccc3)[C@@H](OC)O[C@@H]2CO)c1`, the inhibition is reported as 17.1% (active).
`COc1cccc(S(=O)(=O)N2C[C@@H](O)COC[C@@H]3O[C@H](CC(=O)N4CCN(C)CC4)CC[C@H]32)c1` was tested, and the inhibition was -10.1% (inactive).
In the case of `COc1ccc(CN(C)C[C@H]2Oc3c(NS(=O)(=O)c4ccccc4)cccc3C(=O)N([C@H](C)CO)C[C@@H]2C)cc1`, the inhibition is reported as 6.84% (inactive).
In the case of `C[C@@H]1CN([C@H](C)CO)C(=O)Cc2cc(NC(=O)Cc3cn(C)c4ccccc34)ccc2O[C@@H]1CN(C)S(=O)(=O)c1ccccc1`, the inhibition is reported as 0.96% (inactive).
`COCC(=O)Nc1ccc2c(c1)[C@H]1C[C@H](CC(=O)NCc3ccc(OC)cc3)O[C@@H](CO)[C@H]1O2` was tested, and the inhibition was -0.814% (inactive).
For `COc1ccc(C(=O)OCC(=O)c2ccc(C)c(S(=O)(=O)N3CCOCC3)c2)cc1OC`, the inhibition was 25.2% (active).
With `O=C(O)CCCN1C(=O)C2C3c4ccccc4C(c4ccccc43)[C@@H]2C1=O` (stereo not given in full) the inhibition was -0.491% (inactive).
`CN(C)CC(=O)Nc1ccc2c(c1)[C@H]1C[C@H](CC(=O)NCc3ccccc3)O[C@@H](CO)[C@H]1O2` was tested, and the inhibition was -5.86% (inactive).
For `COc1ccccc1-c1cn(CC[C@@H]2CC[C@@H](NC(=O)c3ccccc3F)[C@H](CO)O2)nn1`, the inhibition was -1.68% (inactive).
With `Cc1ccc(NC(=O)c2csc3c2CCCC3)cc1` the inhibition was -2.6% (inactive).
In the case of `CN(Cc1ccccc1F)C[C@H]1[C@@H](c2ccccc2)[C@@H](CO)N1S(C)(=O)=O`, the inhibition is reported as 0.402% (inactive).
With `C[C@@H]1CN([C@@H](C)CO)C(=O)Cc2cc(NS(=O)(=O)c3cccs3)ccc2O[C@@H]1CN(C)C(=O)Nc1ccc(C(F)(F)F)cc1` the inhibition was 3.48% (inactive).
With `O=C1NC(c2ccncc2)Nc2sc3c(c21)CCCC3` (stereo not given) the inhibition was 15.5% (active).
With `COCC(=O)Nc1ccc2c(c1)C(=O)N(C)[C@@H]1CC[C@@H](CC(=O)NCC(F)(F)F)O[C@H]1CO2` the inhibition was 0.833% (inactive).
For `CC=Cc1ccc2n(c1=O)C[C@H]1[C@H](CO)[C@@H](C(=O)N3CCCCC3)N(Cc3ccccn3)[C@@H]21` (mixture of isomers), the inhibition was 3.91% (inactive).
In the case of `C=C1c2c(Cl)ccc(O)c2C(O)=C2C(=O)[C@]3(O)C(O)=C(C(N)=O)C(=O)[C@@H](N(C)C)[C@@H]3[C@@H](O)C12` (stereo not given in full), the inhibition is reported as 35.9% (active).
With `COc1ccccc1-n1c(SCC(=O)Nc2cccc(C(=O)O)c2)nnc1-c1ccccc1O` the inhibition was 3.18% (inactive).
With `O=C(C[C@@H]1CC[C@@H]2[C@H](COC[C@@H](O)CN2Cc2ccc(Cl)cc2)O1)NCc1ccccc1Cl` the inhibition was -1.3% (inactive).
For `CCCNC(=O)C[C@H]1CC[C@@H]2[C@H](COC[C@H](O)CN2CC2CCCCC2)O1`, the inhibition was -1.9% (inactive).
For `COc1ccc(NC(=O)N[C@@H]2CC[C@H](CCn3cc(-c4ccc(OC)cc4)nn3)O[C@@H]2CO)cc1`, the inhibition was 31.3% (active).
With `C[C@H]1CCCCO[C@@H](CN(C)C(=O)C2CCCCC2)[C@@H](C)CN([C@@H](C)CO)C(=O)c2cc(NS(=O)(=O)c3cccs3)ccc2O1` the inhibition was 8.81% (inactive).
In the case of `O=C(COC(=O)c1ccc(O)cc1O)c1ccc2c(c1)OCCO2`, the inhibition is reported as 19.1% (active).
`CC(C)CC#Cc1ccc2c(c1)O[C@@H](CN(C)C(=O)c1ccccc1F)[C@H](C)CN([C@H](C)CO)S2(=O)=O` was tested, and the inhibition was 6.8% (inactive).
For `CC(C)(O)C#Cc1ccc(CNC[C@H]2O[C@@H](n3cnc4c(=O)[nH]c(N)nc43)[C@H](O)[C@@H]2O)s1`, the inhibition was -5.95% (inactive).
With `C[C@@H]1CCCCO[C@H](CN(C)CC2CCCCC2)[C@H](C)CN([C@H](C)CO)C(=O)c2cc(NS(=O)(=O)c3ccc(F)cc3)ccc2O1` the inhibition was 16% (active).
With `CCCC#Cc1ccc([C@H]2[C@H](CO)N3CCCCN(S(=O)(=O)CC)C[C@@H]23)cc1` the inhibition was -5.72% (inactive).
